For some assays here: Results with a measured potency or affinity are listed apart.
Experiments:
Parameters in all cases: scale not given: direction of the effect not stated beside the values
[1] = target: Protein translocase subunit SecA (Escherichia coli (strain K12)) (UniProt P10408); assay: Assay to Identify E. coli SecA ATPase Inhibitors; assay type: functional; conditions: 30 µM
[2] = target: T1, Ubiquitin-activating enzyme e1, putative (Leishmania donovani (strain BPK282A1)) (UniProt E9BSI1); assay: Leishmania donovani Ubiquitin Activating Enzyme (LdE1); assay type: functional; conditions: 30 µM
T1 sequence (whole entry): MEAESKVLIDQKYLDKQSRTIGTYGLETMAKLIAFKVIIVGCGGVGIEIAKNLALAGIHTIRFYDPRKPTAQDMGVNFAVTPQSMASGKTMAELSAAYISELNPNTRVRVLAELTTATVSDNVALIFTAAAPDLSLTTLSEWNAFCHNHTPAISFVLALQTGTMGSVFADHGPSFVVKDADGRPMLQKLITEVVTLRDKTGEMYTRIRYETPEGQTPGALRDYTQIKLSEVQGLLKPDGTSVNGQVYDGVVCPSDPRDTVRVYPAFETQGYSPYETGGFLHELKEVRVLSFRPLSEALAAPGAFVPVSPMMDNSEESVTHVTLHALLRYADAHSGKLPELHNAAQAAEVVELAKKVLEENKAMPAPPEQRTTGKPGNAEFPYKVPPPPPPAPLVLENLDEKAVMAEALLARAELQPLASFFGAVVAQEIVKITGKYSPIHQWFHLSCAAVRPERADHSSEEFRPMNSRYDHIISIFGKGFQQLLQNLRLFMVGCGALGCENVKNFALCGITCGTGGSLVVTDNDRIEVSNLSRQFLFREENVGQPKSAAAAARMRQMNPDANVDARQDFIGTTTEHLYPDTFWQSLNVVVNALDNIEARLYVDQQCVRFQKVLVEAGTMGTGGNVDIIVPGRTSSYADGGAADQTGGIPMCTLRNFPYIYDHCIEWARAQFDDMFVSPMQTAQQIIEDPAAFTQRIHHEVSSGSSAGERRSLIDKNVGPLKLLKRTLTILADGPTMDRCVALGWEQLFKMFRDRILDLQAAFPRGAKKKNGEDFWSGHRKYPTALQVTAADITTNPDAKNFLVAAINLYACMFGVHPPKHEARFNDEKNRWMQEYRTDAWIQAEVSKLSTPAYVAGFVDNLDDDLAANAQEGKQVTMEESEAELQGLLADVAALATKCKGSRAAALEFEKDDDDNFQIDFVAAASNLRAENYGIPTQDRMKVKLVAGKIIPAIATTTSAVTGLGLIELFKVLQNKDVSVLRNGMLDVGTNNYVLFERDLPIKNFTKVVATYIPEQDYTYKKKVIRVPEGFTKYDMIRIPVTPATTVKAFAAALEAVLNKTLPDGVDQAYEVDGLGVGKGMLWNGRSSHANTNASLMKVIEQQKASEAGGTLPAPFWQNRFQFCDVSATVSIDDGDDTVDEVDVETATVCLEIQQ

[3] = target: AMP-activated protein kinase, AMPK (Homo sapiens) (UniProt P54646+O43741+P54619+Q9UGJ0+Q9Y478+Q13131+Q9UGI9); assay: AMP-dependent Kinase enzyme assay. An in vitro enzyme assay that detects ADP turnover that is directly proportional to AMPK activity. This uses naive AMPK that is activated during the assay with MK-8722; assay type: functional; conditions: 30 µM
[4] = target: Sialic acid-binding Ig-like lectin 9 (Homo sapiens) (UniProt Q9Y336); assay: Hs-Siglec9 ALPHAscreen SOP 20170721; conditions: 10 µM
Trypanosoma cruzi = assay: Trypanosoma cruzi phosphomannomutase and mannose-1-phosphate guanylyltransferase assay; assay type: functional; conditions: 10 µM
[5] = target: T2, Arginase-2, mitochondrial (Homo sapiens) (UniProt P78540); assay: in vitro enzyme assay to detect the production of urea directly proportional to the activity of Arginase II; assay type: functional; conditions: 33.3 µM; note: in the data most compounds retested in dose-response had high values
T2 sequence (whole entry): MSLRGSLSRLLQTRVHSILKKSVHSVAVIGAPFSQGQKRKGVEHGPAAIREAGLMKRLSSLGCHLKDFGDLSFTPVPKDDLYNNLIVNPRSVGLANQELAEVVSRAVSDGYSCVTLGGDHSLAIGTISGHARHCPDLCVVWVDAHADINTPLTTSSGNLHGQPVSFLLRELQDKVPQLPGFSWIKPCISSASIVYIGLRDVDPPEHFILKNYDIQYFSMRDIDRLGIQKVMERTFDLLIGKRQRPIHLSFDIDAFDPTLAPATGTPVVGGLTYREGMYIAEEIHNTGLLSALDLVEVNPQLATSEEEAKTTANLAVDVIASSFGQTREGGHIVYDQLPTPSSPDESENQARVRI

[6] = target: T3, Proteasome subunit beta (Trypanosoma cruzi) (UniProt O96673); assay: Trypanosoma cruzi proteasome chymotrypsin-like activity (TcProtChymo) assay.; note: in the data most compounds retested in dose-response had high values; assay type: functional; conditions: 9.37 µM
T3 sequence (whole entry): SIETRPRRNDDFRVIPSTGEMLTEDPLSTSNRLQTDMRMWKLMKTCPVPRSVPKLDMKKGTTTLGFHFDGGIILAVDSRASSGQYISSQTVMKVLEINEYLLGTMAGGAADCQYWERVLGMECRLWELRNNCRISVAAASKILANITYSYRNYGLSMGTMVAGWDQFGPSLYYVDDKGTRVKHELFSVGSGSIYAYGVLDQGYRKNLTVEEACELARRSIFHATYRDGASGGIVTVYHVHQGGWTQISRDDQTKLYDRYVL

Homo sapiens = species on record: Homo sapiens; assay: To identify inhibition of the IFN signalling (Jak-Stat) pathway via expression of an eGFP reporter gene under the control of an IFN-stimulated response element (ISRE) containing MxA promoter.; assay type: functional; conditions: 30 µM
[7] = target: T4, Tyrosyl-tRNA synthetase, putative (Trypanosoma cruzi (strain CL Brener)) (UniProt Q4DSP6); assay: Trypanosoma cruzi tyrosyl tRNA synthetase (TcYRS) _High Tyrosine SOP; assay type: functional; conditions: 30 µM; note: in the data most compounds retested in dose-response had high values
T4 sequence (whole entry): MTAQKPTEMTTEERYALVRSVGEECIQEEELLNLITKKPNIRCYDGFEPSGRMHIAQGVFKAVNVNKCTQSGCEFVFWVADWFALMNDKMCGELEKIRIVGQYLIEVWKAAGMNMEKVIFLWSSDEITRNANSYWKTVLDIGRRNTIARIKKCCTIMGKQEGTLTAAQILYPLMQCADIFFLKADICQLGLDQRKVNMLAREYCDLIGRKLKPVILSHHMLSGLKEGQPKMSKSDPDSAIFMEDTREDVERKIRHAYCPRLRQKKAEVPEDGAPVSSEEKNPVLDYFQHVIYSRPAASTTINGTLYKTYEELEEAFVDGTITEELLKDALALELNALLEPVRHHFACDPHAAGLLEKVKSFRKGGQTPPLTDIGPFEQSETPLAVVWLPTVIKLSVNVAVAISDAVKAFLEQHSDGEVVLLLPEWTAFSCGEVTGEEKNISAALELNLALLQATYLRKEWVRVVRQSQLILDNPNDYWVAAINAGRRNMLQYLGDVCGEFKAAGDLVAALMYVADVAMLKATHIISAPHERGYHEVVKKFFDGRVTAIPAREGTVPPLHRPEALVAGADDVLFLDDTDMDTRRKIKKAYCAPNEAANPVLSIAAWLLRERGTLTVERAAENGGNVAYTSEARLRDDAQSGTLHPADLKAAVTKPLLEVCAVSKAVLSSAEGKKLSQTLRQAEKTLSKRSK

[8] = target: T4, Tyrosyl-tRNA synthetase, putative (Trypanosoma cruzi (strain CL Brener)); assay: Trypanosoma cruzi tyrosyl tRNA synthetase (TcYRS) SOP; assay type: functional; conditions: 30 µM
[9] = target: Chromo domain-containing protein 1 (Saccharomyces cerevisiae (strain ATCC 204508 / S288c) (Baker's yeast)) (UniProt P32657); assay: ScCHD-1 Enzyme Inhibition Assay; assay type: functional; conditions: 30 µM; note: in the data most compounds retested in dose-response had high values
Chromo domain-containing protein 1 (Saccharomyces cerevisiae (strain ATCC 204508 / S288c) (Baker's yeast)), sequence (P32657 whole entry, the tested form may be a part): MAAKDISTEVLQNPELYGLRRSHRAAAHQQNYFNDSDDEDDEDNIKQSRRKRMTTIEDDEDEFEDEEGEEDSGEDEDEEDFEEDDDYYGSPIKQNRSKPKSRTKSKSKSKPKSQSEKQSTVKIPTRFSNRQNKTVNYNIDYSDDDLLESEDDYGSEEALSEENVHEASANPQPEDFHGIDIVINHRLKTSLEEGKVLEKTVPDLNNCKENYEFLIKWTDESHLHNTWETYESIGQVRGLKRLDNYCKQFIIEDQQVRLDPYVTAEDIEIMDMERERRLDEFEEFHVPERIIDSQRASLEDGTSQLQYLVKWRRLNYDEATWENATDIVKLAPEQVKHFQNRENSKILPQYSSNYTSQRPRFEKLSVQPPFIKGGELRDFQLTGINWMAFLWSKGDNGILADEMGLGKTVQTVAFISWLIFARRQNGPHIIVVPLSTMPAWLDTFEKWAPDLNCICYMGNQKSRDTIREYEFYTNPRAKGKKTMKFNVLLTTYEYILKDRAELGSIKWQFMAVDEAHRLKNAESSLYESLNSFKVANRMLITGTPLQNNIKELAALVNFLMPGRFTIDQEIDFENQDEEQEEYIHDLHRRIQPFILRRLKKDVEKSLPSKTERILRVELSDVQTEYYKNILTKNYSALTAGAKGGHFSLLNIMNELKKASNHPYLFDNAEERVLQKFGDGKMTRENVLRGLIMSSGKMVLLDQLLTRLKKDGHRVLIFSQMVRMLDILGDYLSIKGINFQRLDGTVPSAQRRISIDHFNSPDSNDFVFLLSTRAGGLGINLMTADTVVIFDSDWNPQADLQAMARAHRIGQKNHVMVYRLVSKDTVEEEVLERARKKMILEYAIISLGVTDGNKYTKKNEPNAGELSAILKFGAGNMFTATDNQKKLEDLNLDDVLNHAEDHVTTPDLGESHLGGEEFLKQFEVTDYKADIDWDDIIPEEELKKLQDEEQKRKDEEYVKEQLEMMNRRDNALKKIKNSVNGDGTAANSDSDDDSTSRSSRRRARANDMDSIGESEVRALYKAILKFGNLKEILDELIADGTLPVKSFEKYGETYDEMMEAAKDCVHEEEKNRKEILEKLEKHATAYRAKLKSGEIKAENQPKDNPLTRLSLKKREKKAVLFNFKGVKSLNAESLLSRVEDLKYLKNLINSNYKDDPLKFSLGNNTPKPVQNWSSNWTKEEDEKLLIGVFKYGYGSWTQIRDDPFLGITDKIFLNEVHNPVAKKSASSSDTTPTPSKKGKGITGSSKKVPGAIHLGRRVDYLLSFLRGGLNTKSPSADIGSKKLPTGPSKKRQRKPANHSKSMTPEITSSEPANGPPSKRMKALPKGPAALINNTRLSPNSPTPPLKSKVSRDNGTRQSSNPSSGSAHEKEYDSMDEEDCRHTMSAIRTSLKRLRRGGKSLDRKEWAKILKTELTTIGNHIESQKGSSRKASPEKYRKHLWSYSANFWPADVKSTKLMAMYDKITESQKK

Protein translocase subunit SecA (Escherichia coli (strain K12)), sequence (P10408 whole entry): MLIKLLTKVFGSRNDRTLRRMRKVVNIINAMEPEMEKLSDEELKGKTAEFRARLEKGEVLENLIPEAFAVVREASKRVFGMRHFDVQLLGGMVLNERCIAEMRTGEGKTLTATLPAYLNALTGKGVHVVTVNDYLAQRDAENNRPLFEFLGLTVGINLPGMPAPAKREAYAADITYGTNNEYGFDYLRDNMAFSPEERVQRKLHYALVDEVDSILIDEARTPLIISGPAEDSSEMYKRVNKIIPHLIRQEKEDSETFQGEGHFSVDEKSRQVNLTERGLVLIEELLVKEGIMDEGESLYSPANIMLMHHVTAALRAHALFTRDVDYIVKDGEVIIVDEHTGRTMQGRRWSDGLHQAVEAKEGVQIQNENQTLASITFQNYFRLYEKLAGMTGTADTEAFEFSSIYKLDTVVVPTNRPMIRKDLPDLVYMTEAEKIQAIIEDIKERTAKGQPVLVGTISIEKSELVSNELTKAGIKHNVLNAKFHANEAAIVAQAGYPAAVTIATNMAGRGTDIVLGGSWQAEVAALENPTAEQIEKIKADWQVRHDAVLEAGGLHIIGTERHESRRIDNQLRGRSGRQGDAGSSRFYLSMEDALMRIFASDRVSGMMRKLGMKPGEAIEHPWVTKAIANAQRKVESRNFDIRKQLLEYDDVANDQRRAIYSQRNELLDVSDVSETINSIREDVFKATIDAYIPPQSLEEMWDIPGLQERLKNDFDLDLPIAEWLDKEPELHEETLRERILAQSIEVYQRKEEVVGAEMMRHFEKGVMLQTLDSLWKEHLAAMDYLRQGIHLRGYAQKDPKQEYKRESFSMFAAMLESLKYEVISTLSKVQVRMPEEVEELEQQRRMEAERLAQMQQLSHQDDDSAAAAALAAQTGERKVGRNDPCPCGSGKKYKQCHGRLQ
Sialic acid-binding Ig-like lectin 9 (Homo sapiens), sequence (Q9Y336 whole entry): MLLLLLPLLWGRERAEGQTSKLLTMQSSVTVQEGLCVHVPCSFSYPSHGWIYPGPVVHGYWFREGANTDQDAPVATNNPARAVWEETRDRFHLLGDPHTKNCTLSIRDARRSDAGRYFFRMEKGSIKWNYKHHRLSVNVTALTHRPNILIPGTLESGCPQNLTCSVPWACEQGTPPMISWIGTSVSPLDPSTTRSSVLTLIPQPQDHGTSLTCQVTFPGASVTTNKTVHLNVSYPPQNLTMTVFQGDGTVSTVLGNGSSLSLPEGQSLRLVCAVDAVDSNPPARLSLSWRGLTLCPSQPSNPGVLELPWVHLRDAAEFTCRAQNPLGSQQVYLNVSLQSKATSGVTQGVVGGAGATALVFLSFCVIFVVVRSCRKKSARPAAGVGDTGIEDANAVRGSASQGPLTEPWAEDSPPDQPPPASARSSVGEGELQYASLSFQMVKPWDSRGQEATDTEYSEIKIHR

| Structure (SMILES) | Percent Effect [1] | Percent Effect [2] | Percent Effect [3] | Percent Effect [4] | Percent Effect (Trypanosoma cruzi) | Percent Effect [5] | Percent Effect [6] | Percent Effect (Homo sapiens) | Percent Effect [7] | Percent Effect [8] | Percent Effect [9] |
| --- | --- | --- | --- | --- | --- | --- | --- | --- | --- | --- | --- |
| CCOC(=O)NC(CNC(=O)CCc1ccccn1)CC(C)C (configuration not stated) | -7.25% | 0% | 0.68% | -3.55% | 3.62% | 2.73% | 4.72% | -1.48% | -5.38% | 3.7% | -0.238% |
| CS(=O)(=O)NCCC(=O)NC1CCc2nccn2C1 (configuration not stated) | 2.27% | 2.67% | -6.45% | 1.64% | -7.5% | 2.08% | 19.7% | 11.5% | 4.92% | 11.1% | -5.26% |
| CC(C)(C)c1n[nH]c(C2CN(C(=O)c3cc(Cl)c[nH]3)CCO2)n1 (configuration not stated) | -6.35% | 15.8% | 3.14% | 10.4% | 3.99% | -5.92% | 17.2% | -3.03% | 2.13% | 15.6% | -6.65% |
| Cn1cc(NC(=O)Cn2c(CS(C)(=O)=O)nc3ccccc32)cn1 | -2.27% | 7.89% | 3.88% | 2.76% | 0.0974% | -1.18% | 12.6% | -13.6% | 3.19% | 13% | -3.67% |
| CCN1C(=O)C(C)(C)c2cc(NC(=O)c3ccco3)ccc21 | -5.66% | 10.4% | 17.2% | 5.8% | 1.48% | -13.8% | 12.7% | 19.7% | 12.9% | 21% | 0.612% |
| Cc1nc(C2CCCN(C(=O)c3sccc3C3CC3)C2)no1 (configuration not stated) | -1.32% | -1.39% | -29% | -2.96% | -0.486% | -0.442% | 11.9% | 5.93% | 0% | 0% | -0.247% |
| Cc1cnn(CCNCC(O)COc2ccc(C#N)cc2)c1 (configuration not stated) | -4.77% | 15.2% | -8.43% | 8.11% | 1.42% | 2.28% | 8.44% | -3.4% | 5.42% | 13.9% | -5.58% |
| CCCOc1ccc(CNC2CCCc3c2cnn3CC)cc1OC (configuration not stated) | -6.15% | 15.2% | -7.05% | 11% | 6.33% | -3.04% | 5.98% | 2.78% | 9.36% | 21.5% | -12.2% |
| CC(=O)Nc1nc(C(=O)N2CCCC2c2noc(C)n2)cs1 (configuration not stated) | -6.47% | -5.2% | 10.4% | -6.87% | -7.12% | 2.13% | -2.2% | 22.6% | -1.94% | -17.1% | -6.82% |
| CNC(=O)c1nc2c(s1)CCN(C(=O)c1cccnc1)CC2 | 2.24% | 0% | 4.01% | 3.91% | -3.67% | -50.4% | 3.42% | 3.61% | 3.12% | 5% | -2.25% |
| Cc1cc(N2CCCCCC2)n2nc(C)c(C)c2n1 | -1.9% | 4.17% | -3.08% | 0.107% | 12.2% | -0.883% | 23.3% | 3.63% | 0% | 12.8% | -7.26% |
| O=C(NC[C@]12COC[C@H]1CN(Cc1nccs1)C2)N1CCCC1 | -2.52% | 9.33% | 4.41% | 2.77% | -4.52% | -7.92% | 13.5% | -4.41% | 2.12% | 5.13% | -5.18% |
| CC(C)CNC(=O)CN1C=Nc2ccccc2S1(=O)=O | -6.73% | 7.89% | 0.627% | -6.85% | -10.6% | 2.16% | -1.95% | 2.69% | 0.493% | 6.17% | -5% |
| CCOC(=O)N1CCC(C(=O)c2cc(F)ccc2F)CC1 | -3.27% | -2.63% | 4.38% | -6.37% | -1.69% | 4.98% | -3.34% | 10.2% | -1.47% | -4.88% | -0.881% |
| O=C(NCC(O)c1cccc(F)c1)c1cccnc1O (configuration not stated) | -5.99% | 16.4% | -2.16% | 7.14% | 9.52% | -4.79% | 5.05% | 7.58% | 7.29% | 13.6% | -7.57% |
| CNC(=O)[C@H]1C[C@H]2OCC[C@H]2N(Cc2cccc3ccccc23)C1 | -2.27% | 10.4% | 2.57% | 2.56% | -0.296% | -3.23% | 8.01% | -0.999% | 3.17% | 8.97% | -9.11% |
| Cc1nc(CN(Cc2ccccc2)C2CCS(=O)(=O)C2)oc1C (configuration not stated) | -2.4% | 15.8% | -3.46% | 2.71% | 5.32% | -1.08% | 10.4% | -8.35% | 7.39% | 23.5% | -6.72% |
| CC(C)c1nnc2n1CCN(C(=O)CN1Cc3ccccc3C1=O)C2 | -6.1% | 2.63% | -4.36% | 2.22% | 6.2% | -0.383% | 4.34% | 6.89% | 9.31% | 17.1% | -12.6% |
| CN(C)C1CCN(C(=O)NCc2ccc(Cn3cncn3)cc2)CC1 | -4.29% | -5.41% | -5.16% | 28.9% | 9.85% | -2.38% | 14.5% | 6.43% | 5.82% | 17.1% | -10% |
| O=C(COCc1ccccc1Cl)N1CCCC(n2cccn2)C1 (configuration not stated) | -4.85% | 18.2% | 6.5% | -7.66% | -1.08% | 4% | 20.4% | 20.2% | 2.86% | 11.8% | -9.25% |
| CCS(=O)(=O)c1ccc(N2CCC(NC(=O)c3cnn(C)c3)CC2)cc1 | -5.94% | 2.67% | -5.84% | 34.3% | 10.2% | -2.08% | 16.2% | 21.8% | 1.64% | 13.6% | -5.47% |
| Cc1ccc(=O)n(CC2(O)CCN(Cc3cc(C)c(O)c(C)c3)CC2)n1 | -6.97% | 23% | -6.19% | 7.09% | 6.52% | -2.55% | 13.3% | -3.64% | 2.15% | 14.3% | 45.6% |

From ChEMBL document CHEMBL3988442, “University of Dundee, Small-Polar-MMV Screening Library” (2021)
